In the supplement of paper PMC10981050:
Several values for one entry are separate records, joined by “and”; a condition that tells them apart may be missing. Equal values may be shown once. Where a name gives a salt, the structure may show the parent alone.

What was measured:
Assay in all cases: cell viability relative to vehicle control; higher = less cytotoxic
Conditions in all cases: 10 µM
[1] = tested on: K562
Method in brief: (§1)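 CRISPR-edited mutant clones and isogenic wild-type clones from four leukaemia lines were screened against Selleck bioactive, kinase and epigenetic probe libraries, with identity-inconsistent compounds excluded. Each compound was acoustically dispensed at a single 10 µM dose into 384-well plates holding 2000 cells in 50 µL medium per well. After 48 h the supernatant was removed and CellTiter-Glo luminescence was read. Viability was expressed as percent of the on-plate vehicle control and analysed in Genedata Screener.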

[2] = tested on: MARIMO
Method in brief: as §1

[3] = tested on: MOLM14
Method in brief: as §1

[4] = tested on: OCI-AML2
Method in brief: as §1

Row | SMILES | cell viability ([1]; SRSF2 genotype: SRSF2 P95H/wt) | cell viability ([1]; SRSF2 genotype: SRSF2 wt/wt) | cell viability ([2]; SRSF2 genotype: SRSF2 P95H/wt) | cell viability ([2]; SRSF2 genotype: SRSF2 wt/wt) | cell viability ([3]; SRSF2 genotype: SRSF2 P95H/wt) | cell viability ([3]; SRSF2 genotype: SRSF2 wt/wt) | cell viability ([4]; SRSF2 genotype: P95H/wt) | cell viability ([4]; SRSF2 genotype: wt/wt)
1 | COc1cc(Nc2ncc(F)c(Nc3ccc4c(n3)NC(=O)C(C)(C)O4)n2)cc(OC)c1OC | 99.2% and 103% | 104% | 83.7% | 85.8% | 22.3% | 19.6% | 41.2% | 47.7%
2 | CN1CCC(NC(=O)c2cc(-c3c(O)cc(O)cc3Oc3ccc([N+](=O)[O-])cc3)on2)CC1 | 17.4% and 26.5% | 23.6% | 29.8% | 23.9% | 1.68% | 1.87% | 17.5% | 19.7%
3 | CC(C(=O)O)c1ccc(C(=O)c2cccs2)cc1 (centres undefined) [Suprofen (Profenal)] | 107% and 103% | 93.2% | 94.7% | 110% | 98.9% | 99.9% | 88.8% | 94.2%
4 | CCN(CC)C(=O)/C(C#N)=C/c1cc(O)c(O)c([N+](=O)[O-])c1 [Entacapone] | 101% and 105% | 107% | 101% | 102% | 102% | 102% | 114% | 97.4%
5 | CN1CCc2c(c3ccccc3n2Cc2ccc(C(=O)NO)cc2)C1 [Tubastatin A hydrochloride] | 77.4% and 88.8% | 84.6% | 67% | 66.5% | 43.8% | 43.6% | 51.1% | 49.9%
6 | COc1ccc(C[C@@H]2c3cc(Oc4cc(C[C@@H]5c6cc(OC)c(OC)cc6CCN5C)ccc4O)c(OC)cc3CCN2C)cc1 [Neferine] | 109% and 107% | 99% | 104% | 120% | 106% | 109% | 102% | 102%
7 | CC(C)=CCC[C@](C)(O[C@@H]1O[C@H](CO)[C@@H](O)[C@H](O)[C@H]1O)[C@H]1CC[C@]2(C)[C@@H]1[C@H](O)C[C@@H]1[C@@]3(C)CC[C@H](O)C(C)(C)[C@@H]3[C@@H](O[C@@H]3O[C@H](CO)[C@@H](O)[C@H](O)[C@H]3O)C[C@]12C [Ginsenoside Rg1] | 95.2% and 91.8% | 101% | 96.7% | 94.4% | 97.5% | 98.4% | 99.5% | 104%
8 | Nc1ccccc1NC(=O)c1ccc(CNC(=O)OCc2cccnc2)cc1 [Entinostat (MS-275, SNDX-275)] | 9.53% and 33.8% | 26.6% | 22.1% | 25.4% | 1.22% | 1.1% | 0.59% | 4.33%
9 | O=C(NC1CCN(CCCCC2(C(=O)NCC(F)(F)F)c3ccccc3-c3ccccc32)CC1)c1ccccc1-c1ccc(C(F)(F)F)cc1 [Lomitapide Mesylate] | 0.41% and 0.38% | 0.33% | 0.5% | 0.68% | 0.26% | 0.3% | 0.27% | 0.3%
10 | COCC[n+]1c2c(n(Cc3cnccn3)c1C)C(=O)c1ccccc1C2=O [YM155 (Sepantronium Bromide)] | 0.4% and 0.35% | 0.47% | 0.69% | 1.06% | 0.33% | 0.32% | 0.31% | 0.36%
11 | O=C(O)COc1ccc(Br)cc1C=C1SC(=S)N(Cc2cccnc2)C1=O [Skp2 inhibitor C1 (SKPin C1)] | 34.9% and 35.5% | 35.5% | 18.9% | 18.6% | 5.39% | 2.44% | 3.65% | 9.12%
12 | OC[C@H]1O[C@@](CO)(O[C@H]2O[C@H](CO)[C@@H](O)[C@H](O)[C@H]2O)[C@@H](O[C@H]2O[C@H](CO)[C@@H](O)[C@H](O)[C@H]2O)[C@@H]1O [Melezitose] | 107% and 99.6% | 104% | 99% | 111% | 102% | 104% | 96.3% | 114%
13 | CC[C@H](Nc1ncnc2[nH]cnc12)c1oc2ccccc2c(=O)c1-c1cccc(F)c1 [Tenalisib (RP6530)] | 101% and 96% | 98.2% | 95.2% | 100% | 82.4% | 84.4% | 84.8% | 87.5%
14 | CCOC(=O)CCC(=O)O[C@H]1[C@H](O[C@@H]2[C@@H](C)[C@H](O[C@H]3C[C@@](C)(OC)[C@@H](O)[C@H](C)O3)[C@@H](C)C(=O)O[C@H](CC)[C@@](C)(O)[C@H](O)[C@@H](C)C(=O)[C@H](C)C[C@@]2(C)O)O[C@H](C)C[C@@H]1N(C)C [Erythromycin Ethylsuccinate] | 95.1% and 103% | 108% | 102% | 101% | 106% | 102% | 117% | 98.3%
15 | CCCC(=O)NCCc1csc(-c2ccc(Cl)cc2)n1 [Azoramide] | 86.4% and 89.4% | 98.4% | 79.9% | 83.8% | 102% | 99.5% | 71.1% | 75.5%
16 | COc1cc2c(cc1O)CC[n+]1cc3c(OC)c(OC)ccc3cc1-2 [Jatrorrhizine] | 91.4% and 98.7% | 95.8% | 107% | 103% | 101% | 99.8% | 105% | 98.2%
17 | CNC(=C[N+](=O)[O-])NCCSCc1ccc(CN(C)C)o1 [Ranitidine Hydrochloride] | 108% and 98.4% | 102% | 99.9% | 106% | 103% | 103% | 91% | 105%
18 | O=C1C[C@@H](c2ccccc2)Oc2cc(O)cc(O)c21 [Pinocembrin] | 91.6% and 92.5% | 95.4% | 96.4% | 99.8% | 109% | 112% | 95.1% | 87.8%
19 | C=CC(=O)Nc1ccc(CN2C(=O)N(c3cc(OC)cc(OC)c3)Cc3cnc(Nc4ccc(N5CCN(C)CC5)cc4)nc32)cc1 | 66.2% and 73.3% | 77.8% | 81.2% | 78.8% | 37.9% | 40.1% | 25.8% | 34.5%

Row | SMILES | cell viability ([1]; SRSF2 genotype: SRSF2 P95H/wt) | cell viability ([1]; SRSF2 genotype: SRSF2 wt/wt) | cell viability ([2]; SRSF2 genotype: SRSF2 P95H/wt) | cell viability ([2]; SRSF2 genotype: SRSF2 wt/wt) | cell viability ([3]; SRSF2 genotype: SRSF2 P95H/wt) | cell viability ([3]; SRSF2 genotype: SRSF2 wt/wt) | cell viability ([4]; SRSF2 genotype: P95H/wt) | cell viability ([4]; SRSF2 genotype: wt/wt)
20 | Cc1cc(N2CCCCC2)nc2ccccc12 | 97% and 102% | 98.3% | 93.6% | 106% | 98.8% | 109% | 96.6% | 103%
21 | CC(C)CC(NC(=O)C(Cc1ccccc1)CC(O)C(Cc1ccccc1)NC(=O)OC(C)(C)C)C(=O)NC(Cc1ccccc1)C(N)=O (centres undefined) | 106% and 109% | 111% | 106% | 99.5% | 108% | 106% | 112% | 120%
22 | CC(C)c1nc(CN(C)C(=O)N[C@H](C(=O)N[C@@H](Cc2ccccc2)C[C@H](O)[C@H](Cc2ccccc2)NC(=O)OCc2cncs2)C(C)C)cs1 [Ritonavir] | 89.2% and 88.4% | 82.6% | 81.9% | 95% | 81.8% | 88.3% | 102% | 89.3%
23 | Nc1ccc(-c2ccc3ncc4ccc(=O)n(-c5cccc(C(F)(F)F)c5)c4c3c2)cn1 [Torin 2] | 13.4% and 21.3% | 16.9% | 16.5% | 20.9% | 1.07% | 2.53% | 1.62% | 7.04%
24 | CCc1nc(-c2cccc(C)c2)c(-c2ccnc(NC(=O)c3ccccc3)c2)s1 | 75.8% and 73% | 66.3% | 72.3% | 64% | 76.5% | 86.7% | 83.7% | 76.5%
25 | CNC[C@H](O)c1cccc(O)c1 [Phenylephrine hydrochloride] | 103% and 114% | 109% | 104% | 104% | 101% | 109% | 106% | 103%
26 | Cc1[nH]nc2ccc(-c3cncc(OC[C@@H](N)Cc4ccccc4)c3)cc12 | 31.9% and 28.5% | 26.3% | 7.82% | 5.76% | 0.2% | 0.05% | 0.26% | 6.55%
27 | O=C1NS(=O)(=O)c2ccccc21 [Saccharin] | 99% and 89.3% | 93.9% | 90.5% | 101% | 97.9% | 96.6% | 89.5% | 103%
28 | C/C=C(/C)C(=O)O[C@H]1[C@@H](OC(=O)CC(C)C)c2c(ccc3ccc(=O)oc23)OC1(C)C [Praeruptorin E] | 65.9% and 77.1% | 79% | 57.4% | 53.9% | 69.4% | 76.3% | 25.6% | 52.9%
29 | Cc1ccc(NC(=S)NNc2c([N+](=O)[O-])cc(C(F)(F)F)cc2[N+](=O)[O-])cc1Cl | 81% and 81.3% | 90.4% | 87.3% | 86.2% | 89.3% | 84.6% | 101% | 94.4%
30 | Cc1[nH]c(/C=C2\C(=O)Nc3ccc(F)cc32)c(C)c1C(=O)NCCN1CCCC1 [Toceranib phosphate] | 97.4% and 103% | 94.5% | 64% | 53.4% | 5.66% | 7.09% | 11.6% | 19.6%
31 | CCOC(=O)[C@@H](N)Cc1ccc(-c2cc(O[C@H](c3ccc(Cl)cc3-n3ccc(C)n3)C(F)(F)F)nc(N)n2)cc1 [LX1606 hippurate] | 64.2% and 52.4% | 57.2% | 68.9% | 72.7% | 14.2% | 44.5% | 4.73% | 12.2%
32 | NS(=O)(=O)c1ccc(NC(=S)N2CCN(CC=Cc3ccccc3)CC2)cc1 | 85.3% and 88.8% | 93.5% | 83.5% | 76.7% | 95.3% | 99.2% | 64.5% | 76.5%
33 | Cc1[nH]c(/C=C2\C(=O)Nc3ccc(S(=O)(=O)N(C)c4cccc(Cl)c4)cc32)c(C)c1C(=O)N1CCN(C)CC1 | 62.4% and 64.8% | 80.7% | 50.9% | 53.2% | 0.26% | 64.6% | 0.09% | 0.12%
34 | CCCCCCCCCC=O [Decyl aldehyde] | 98.7% and 94.8% | 106% | 99.1% | 101% | 102% | 105% | 100% | 111%
35 | CCOC(=O)c1[nH]c2cc(Cl)ccc2c1C(C(=O)NC(C)(C)C)N(C=O)Cc1ccc(Cl)cc1 (centres undefined) | 78.9% and 75.1% | 75.3% | 68.1% | 74.4% | 44.1% | 57.5% | 77.3% | 64.2%
36 | C=CC(=O)N1CC[C@@H](Oc2nc(Nc3ccc(N4CCC(N5CCN(C)CC5)CC4)cc3)c(C(N)=O)nc2CC)C1 [ASP8273 (Naquotinib)] | 51.2% and 34.1% | 47.1% | 26.7% | 29.7% | 8.47% | 10.5% | 20.4% | 24.4%
37 | OCC1OC(OC2OC(CO)C(O)C(O)C2O)C(O)C(O)C1O [D-(+)-Trehalose Anhydrous] | 109% and 105% | 114% | 111% | 99.1% | 107% | 107% | 99.6% | 102%
38 | O=C(O)CC(O)(CC(=O)OCc1ccc(O[C@@H]2O[C@H](CO)[C@@H](O)[C@H](O)[C@H]2O)cc1)C(=O)OCc1ccc(O[C@@H]2O[C@H](CO)[C@@H](O)[C@H](O)[C@H]2O)cc1 (some centres undefined) [Parishin B] | 106% and 105% | 109% | 103% | 98.4% | 113% | 105% | 99.6% | 100%
